# Laboratory results from the supplement of paper PMC11417369.
# Whole data set: some 25,000 sequences, median “ln(normalized median fluorescence intensity)” near 9.3, cut for the highest 2% near 10. This is one part of a sample in which the highest values are shown more often than they occur.
# Test system: PF3D7_0420300 AP2 domain 1 (GST-tagged)
# Assay: gcPBM binding intensity (ln(normalized median fluorescence intensity)); higher = stronger DNA binding
# Outline: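 GST-fused DNA-binding domains of P. falciparum, expressed in E. coli, were applied at about 25 μg on average for 1 h to an Agilent 4 × 180k array of primer-extended double-stranded 36-bp intergenic genomic probes and negative controls. Binding intensity is the highest Masliner-normalised natural-log median intensity across replicate spots of either probe orientation, measured with Alexa488 anti-GST antibody and a 488 nm scan.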
row,Sequence,gcPBM binding intensity (ln)
1,AAAAAAAAAAAAAAAACACACAGAAATATATATATA [CACACA_site4611],9.55
2,AACATACAGAAACACACACACACACCCACACCCACA [CACACA_site493],10.3
3,TATATATATTGTTATTGTACACAAATATAGGAAATA [XGTACX_site7110],9.23
4,GTACATAGGTATAGCACACACAAATGTAGGTATTTT [CACACA_site4049],9.65
5,AAAAAGAAAATATATACACACCAAAAAAAAAAAAAA [CACACA_site5698],9.46
6,CACAAAAATAGACACACACACATATAAATAAATATA [CACACA_site6598],10
7,CGTTTTCTATATCATTGTACATATTCATGTGTAAAT [XGTACX_site2741],9.24
8,AGAATGGTTTATAAAGGTACGTAATTTTTAATTTTA [XGTACX_site383],9.06
9,AAAAAAAAAAAAAACACACACACAAAATAAACAAAC [CACACA_site2720],10.3
10,TTTCTTTTTTTTTTTATTTACCTGAATTATGTATTA [TGCATGCA_negctrl_site345],9.24
11,TAAATAATGTAAAAAACATCATCAAAATGTTAATTA [CACACA_negctrl_site1768],9.09
12,CGTGGGAGCGGACACACACACACACCCATATATATA [CACACA_site4340],10.1
13,TGTTTATATAATATTCTACACACCAACAACAAACAT [CACACA_site8087],9.74
14,ATTATAATTACTCTAGTGCATTATAAATATGAATAA,8.93
15,AACAAATACGGACACACACACACACTAGAAAAAAAA [CACACA_site4442],10.2
16,ATAAATAAAAAACACACACACACACCCAAAAAAAAA [CACACA_site2624],10.1
17,AAAAAAAAAAAGTACACACATACATATAAATATATA [CACACA_site1809],9.46
18,ACCGTGGGAGGACACACACACACACCCACATATATA [CACACA_site4339],10.2
19,CATTTATTTTTGTTCTGTACATAAAGATGAACAAAA [XGTACX_site6797],8.81
20,CAAACATTTTAATGTACACACACCCACAGACAAACA [CACACA_site5522],9.78
21,CATATATATAAATACACACACACACCCCTTATAATT [CACACA_site4064],10.2
22,AATATATATAAATAAACACACACAAATATAATAAAA [CACACA_site9176],10.2
23,GTAAGAAACAGACACACACACATATATATATATATA [CACACA_site794],9.79
24,CATAAAATATAAAACACACACACATATATTTATATA [CACACA_site6247],10
25,TATTTATTTTTTTTTGTGCACTTAATATAATCTTAC,9.24
